Assay results: PubChem BioAssay (NCI)
The panel holds about 83,000 compounds, 20% with a hit somewhere; the sample as a whole holds those more often.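 The test compound was applied at a single concentration to cells in 96-well plates for 48 hours, and percent growth was recorded.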 Active and inactive are the calls of the source. The calls were made as follows: active = growth percent below 10; inactive = the rest.

Experiments:
Test in all cases: NCI-60 one-dose screen, 48 h (100 = growth as untreated, 0 = no growth, -100 = all killed)
Conditions in all cases: 10 µM unless noted
SK-MEL-2 melanoma = tested on: SK-MEL-2 melanoma
EKVX NSCLC = tested on: EKVX NSCLC
SN12C renal = tested on: SN12C renal
UO-31 renal = tested on: UO-31 renal
TK-10 renal = tested on: TK-10 renal
ACHN renal = tested on: ACHN renal
CAKI-1 renal = tested on: CAKI-1 renal
A498 renal = tested on: A498 renal
CCRF-CEM leukemia = tested on: CCRF-CEM leukemia
MOLT-4 leukemia = tested on: MOLT-4 leukemia
SR leukemia = tested on: SR leukemia
RPMI-8226 leukemia = tested on: RPMI-8226 leukemia
OVCAR-8 ovarian = tested on: OVCAR-8 ovarian
OVCAR-5 ovarian = tested on: OVCAR-5 ovarian
OVCAR-4 ovarian = tested on: OVCAR-4 ovarian
SK-OV-3 ovarian = tested on: SK-OV-3 ovarian
OVCAR-3 ovarian = tested on: OVCAR-3 ovarian
HS 578T breast = tested on: HS 578T breast
NCI/ADR-RES ovarian = tested on: NCI/ADR-RES ovarian
IGROV1 ovarian = tested on: IGROV1 ovarian

Measured: growth

CCCCn1c(=O)c(C2CNC(=O)c3ccccc3N2)cc2ccccc21 (configuration not stated)
inactive: SK-MEL-2 melanoma 106% | EKVX NSCLC 103% | SN12C renal 85.7% | UO-31 renal 93.1% | TK-10 renal 109% | ACHN renal 98.2% | CAKI-1 renal 85.8% | A498 renal 88.7% | CCRF-CEM leukemia 110% | MOLT-4 leukemia 46.4% | SR leukemia 102% | RPMI-8226 leukemia 109% | OVCAR-8 ovarian 114% | OVCAR-5 ovarian 96.3% | OVCAR-4 ovarian 103% | SK-OV-3 ovarian 97.2% | OVCAR-3 ovarian 99.7% | HS 578T breast 94.6% | NCI/ADR-RES ovarian 100%

CCn1cc(C2NC(=O)c3cc(F)ccc3N2)c2cccc(Cl)c21 (configuration not stated)
active: A498 renal -11.4% | CCRF-CEM leukemia 5.2% | SR leukemia -10.1% | RPMI-8226 leukemia 9.88% | OVCAR-8 ovarian -35.9% | OVCAR-3 ovarian 6.84% | NCI/ADR-RES ovarian 1.68%
inactive: SK-MEL-2 melanoma 17.5% | EKVX NSCLC 37.6% | SN12C renal 29.8% | UO-31 renal 42.6% | TK-10 renal 50.4% | ACHN renal 33.5% | CAKI-1 renal 34% | MOLT-4 leukemia 10.8% | OVCAR-5 ovarian 36% | OVCAR-4 ovarian 39.4% | SK-OV-3 ovarian 27.7% | IGROV1 ovarian 18.2% | HS 578T breast 12.4%

N#Cc1c(NC(=O)c2ccc([N+](=O)[O-])o2)[n+]([O-])c2cc(F)c(F)cc2[n+]1[O-]
inactive: SK-MEL-2 melanoma 34.6% | EKVX NSCLC 149% | SN12C renal 108% | UO-31 renal 40.8% | TK-10 renal 179% | ACHN renal 109% | CAKI-1 renal 113% | A498 renal 151% | CCRF-CEM leukemia 100% | MOLT-4 leukemia 120% | SR leukemia 77.3% | RPMI-8226 leukemia 111% | OVCAR-8 ovarian 68% | OVCAR-5 ovarian 108% | OVCAR-4 ovarian 102% | SK-OV-3 ovarian 129% | OVCAR-3 ovarian 122% | HS 578T breast 158% | NCI/ADR-RES ovarian 102%

CC(C)(C)OC(=O)N1C/C(=C\c2cccs2)C(=O)/C(=C/c2cccs2)C1
inactive: SK-MEL-2 melanoma 95.6% | EKVX NSCLC 99.5% | SN12C renal 93.6% | UO-31 renal 71.4% | TK-10 renal 110% | ACHN renal 97.2% | CAKI-1 renal 67.2% | A498 renal 81.9% | CCRF-CEM leukemia 51.7% | MOLT-4 leukemia 69.4% | SR leukemia 55.5% | RPMI-8226 leukemia 55.4% | OVCAR-8 ovarian 87.8% | OVCAR-5 ovarian 109% | OVCAR-4 ovarian 82.2% | SK-OV-3 ovarian 90.1% | IGROV1 ovarian 83% | OVCAR-3 ovarian 104% | HS 578T breast 93.3% | NCI/ADR-RES ovarian 96.3%

CCCCCCCCCCC/C=C\C[C@H](O)C/C=C1/C(=O)C=C[C@@H]1C/C=C\CCCC(=O)OC
inactive: CAKI-1 renal 13.8% | A498 renal 99.7% | CCRF-CEM leukemia 12.2% | OVCAR-5 ovarian 21.9% | SK-OV-3 ovarian 26.8% | HS 578T breast 18%
active: SK-MEL-2 melanoma -24.4% | EKVX NSCLC 1.38% | SN12C renal -24.7% | UO-31 renal -63% | TK-10 renal 0.114% | ACHN renal -20.1% | MOLT-4 leukemia -0.235% | SR leukemia 6.46% | RPMI-8226 leukemia -10.2% | OVCAR-8 ovarian 7.18% | OVCAR-4 ovarian -1.25% | IGROV1 ovarian -15.9% | OVCAR-3 ovarian -46.2% | NCI/ADR-RES ovarian 9.04%

CSc1nc(-c2cc3ccccc3o2)cc(-c2ccc(Cl)cc2)c1C#N
active: UO-31 renal -18.2% | ACHN renal -63% | OVCAR-4 ovarian -57.5% | SK-OV-3 ovarian -21.3%
inactive: SK-MEL-2 melanoma 23.8% | EKVX NSCLC 73.7% | SN12C renal 36.8% | TK-10 renal 54.7% | CAKI-1 renal 48% | A498 renal 81.9% | CCRF-CEM leukemia 86.8% | MOLT-4 leukemia 94.5% | SR leukemia 82.6% | RPMI-8226 leukemia 26.6% | OVCAR-8 ovarian 28.7% | OVCAR-5 ovarian 93.7% | OVCAR-3 ovarian 37.7% | HS 578T breast 76% | NCI/ADR-RES ovarian 64.3%

Cc1oc2ncnc(Nc3ccccc3)c2c1C(=O)NCCO
active: MOLT-4 leukemia -0.282%
inactive: SK-MEL-2 melanoma 113% | EKVX NSCLC 97.6% | SN12C renal 93.2% | UO-31 renal 87.7% | TK-10 renal 122% | ACHN renal 91.8% | CAKI-1 renal 90.8% | A498 renal 78.2% | CCRF-CEM leukemia 97.4% | SR leukemia 52.2% | RPMI-8226 leukemia 94.8% | OVCAR-8 ovarian 113% | OVCAR-5 ovarian 93.2% | OVCAR-4 ovarian 103% | SK-OV-3 ovarian 100% | OVCAR-3 ovarian 102% | HS 578T breast 90.5% | NCI/ADR-RES ovarian 102%

C/C1=C\CCC2(C)OC2CC2CCC(C)(O)C(CC1)C2(C)C (configuration not stated)
inactive: SK-MEL-2 melanoma 106% | EKVX NSCLC 81.1% | SN12C renal 101% | UO-31 renal 99.2% | TK-10 renal 97% | ACHN renal 92.5% | CAKI-1 renal 87.7% | A498 renal 106% | CCRF-CEM leukemia 84.1% | MOLT-4 leukemia 97.9% | SR leukemia 92.4% | RPMI-8226 leukemia 111% | OVCAR-8 ovarian 89.8% | OVCAR-5 ovarian 112% | OVCAR-4 ovarian 99.7% | SK-OV-3 ovarian 112% | IGROV1 ovarian 93.9% | OVCAR-3 ovarian 118% | HS 578T breast 83.8% | NCI/ADR-RES ovarian 104%

O=C1Nc2cc(Cl)ccc2/C1=C/c1ccc(N2CCOCC2)s1
inactive: SK-MEL-2 melanoma 91.4% | EKVX NSCLC 105% | SN12C renal 104% | UO-31 renal 85.9% | ACHN renal 114% | CAKI-1 renal 100% | A498 renal 87.1% | CCRF-CEM leukemia 99.8% | MOLT-4 leukemia 92.8% | SR leukemia 97% | RPMI-8226 leukemia 85.7% | OVCAR-8 ovarian 98.2% | OVCAR-5 ovarian 94.4% | OVCAR-4 ovarian 99.1% | SK-OV-3 ovarian 113% | IGROV1 ovarian 45.3% | OVCAR-3 ovarian 115% | HS 578T breast 129% | NCI/ADR-RES ovarian 99.8%
active: TK-10 renal -3.94%

CCCCNc1nnc(-c2cc(-c3cc4ccccc4o3)nn2-c2ccccc2)o1
inactive: SK-MEL-2 melanoma 90.6% | EKVX NSCLC 99.4% | SN12C renal 93.6% | UO-31 renal 71.3% | TK-10 renal 104% | ACHN renal 85.9% | CAKI-1 renal 97.4% | A498 renal 86.5% | CCRF-CEM leukemia 80% | MOLT-4 leukemia 68.8% | SR leukemia 76.5% | RPMI-8226 leukemia 77.9% | OVCAR-8 ovarian 88% | OVCAR-5 ovarian 105% | OVCAR-4 ovarian 86.7% | SK-OV-3 ovarian 99.4% | OVCAR-3 ovarian 66% | HS 578T breast 93.1% | NCI/ADR-RES ovarian 87.5%

N#CC1=C(N)n2nc(-c3ccncc3)nc2NC1c1cccc2ccccc12 (configuration not stated)
inactive: SK-MEL-2 melanoma 96.3% | EKVX NSCLC 71.7% | SN12C renal 96.6% | UO-31 renal 58.1% | TK-10 renal 103% | ACHN renal 95.2% | CAKI-1 renal 69% | A498 renal 89.8% | CCRF-CEM leukemia 87.7% | MOLT-4 leukemia 86.4% | SR leukemia 80.3% | RPMI-8226 leukemia 74.9% | OVCAR-8 ovarian 92.7% | OVCAR-5 ovarian 100% | OVCAR-4 ovarian 80.4% | SK-OV-3 ovarian 98.2% | IGROV1 ovarian 91.2% | OVCAR-3 ovarian 97.4% | HS 578T breast 80.5% | NCI/ADR-RES ovarian 91.9%

COc1ccc(/C=C(\C#N)c2ccc([N+](=O)[O-])cc2)c2ccccc12
active: OVCAR-4 ovarian 2.84% | SK-OV-3 ovarian 5.28%
inactive: SK-MEL-2 melanoma 59.8% | EKVX NSCLC 52.9% | SN12C renal 41.4% | UO-31 renal 66.5% | TK-10 renal 88.1% | ACHN renal 37.9% | CAKI-1 renal 64.3% | A498 renal 60% | CCRF-CEM leukemia 83% | MOLT-4 leukemia 88.3% | SR leukemia 31% | RPMI-8226 leukemia 82.8% | OVCAR-8 ovarian 15.8% | OVCAR-5 ovarian 92.8% | OVCAR-3 ovarian 62.6% | HS 578T breast 26.2% | NCI/ADR-RES ovarian 50%

O=C(/C=C/CN1CCOCC1)Nc1cc2c(Nc3ccc(F)c(Cl)c3F)ncnc2cc1OCCOC(F)F
active: A498 renal -5.14%
inactive: SK-MEL-2 melanoma 85.6% | EKVX NSCLC 24.8% | SN12C renal 34.4% | UO-31 renal 22.9% | TK-10 renal 33.9% | ACHN renal 14.2% | CAKI-1 renal 15.9% | CCRF-CEM leukemia 94% | MOLT-4 leukemia 69.5% | SR leukemia 60.7% | RPMI-8226 leukemia 17.8% | OVCAR-8 ovarian 49.6% | OVCAR-5 ovarian 49.6% | OVCAR-4 ovarian 54.7% | SK-OV-3 ovarian 11.8% | OVCAR-3 ovarian 48.9% | HS 578T breast 23.1% | NCI/ADR-RES ovarian 36.2%

Cc1ccc(S(=O)(=O)OCC(=O)Nc2ccc(C(=O)O)c(O)c2)cc1
inactive: SK-MEL-2 melanoma 39.5% | EKVX NSCLC 103% | SN12C renal 105% | UO-31 renal 53% | TK-10 renal 118% | ACHN renal 102% | CAKI-1 renal 102% | A498 renal 99.3% | CCRF-CEM leukemia 83.5% | MOLT-4 leukemia 57.1% | SR leukemia 45.7% | RPMI-8226 leukemia 92% | OVCAR-8 ovarian 97.7% | OVCAR-5 ovarian 102% | OVCAR-4 ovarian 86.9% | SK-OV-3 ovarian 127% | OVCAR-3 ovarian 118% | HS 578T breast 118% | NCI/ADR-RES ovarian 88%
active: IGROV1 ovarian -17.7%

Cc1ccc2nc(-c3c(CCCO)noc3N)[nH]c(=O)c2c1
inactive: SK-MEL-2 melanoma 105% | EKVX NSCLC 101% | SN12C renal 111% | UO-31 renal 47% | TK-10 renal 95.5% | ACHN renal 113% | CAKI-1 renal 97.1% | A498 renal 104% | CCRF-CEM leukemia 88.5% | MOLT-4 leukemia 83.7% | SR leukemia 71.8% | RPMI-8226 leukemia 90.4% | OVCAR-8 ovarian 106% | OVCAR-5 ovarian 120% | OVCAR-4 ovarian 97.4% | SK-OV-3 ovarian 106% | OVCAR-3 ovarian 104% | HS 578T breast 104% | NCI/ADR-RES ovarian 123%

O=S(=O)(NCCCNc1cc(-c2cn(-c3ccccc3)nc2-c2cccc(O)c2)ccn1)c1cccc(F)c1
inactive: SK-MEL-2 melanoma 66.3% | EKVX NSCLC 39% | SN12C renal 65.9% | UO-31 renal 35.6% | TK-10 renal 58.9% | ACHN renal 43.7% | CAKI-1 renal 41% | A498 renal 46.6% | CCRF-CEM leukemia 36.3% | MOLT-4 leukemia 31% | SR leukemia 35% | RPMI-8226 leukemia 32% | OVCAR-8 ovarian 39.8% | OVCAR-5 ovarian 68.3% | OVCAR-4 ovarian 50.2% | SK-OV-3 ovarian 72% | IGROV1 ovarian 53.8% | OVCAR-3 ovarian 65.6% | HS 578T breast 41.7% | NCI/ADR-RES ovarian 49.3%
